Bioassay records (PubChem)
Compounds with a hit are over-represented: about 0.45% of the library has one in this group of screens.
TcdB inh: blocks C. difficile toxin B glycohydrolase activity. P18177. TcdB glycohydrolase enzymatic assay, plate reader. inhibition, % at 9.99 µM. 0.24% of 350,000 active. AID 652162; in the data active means inhibition above about 10%
FadD28 binding: M. tuberculosis FadD28 bisubstrate binding inhibition. FadD28 bisubstrate probe binding, fluorescence polarization. inhibition, % at 12.5 µM. 0.22% of 360,000 active. AID 588549; in the data active means inhibition above about 8.5%, passing the limit was not always enough
BioA inh-1: BioA (M. tuberculosis) enzyme inhibition; purified M. tuberculosis BioA enzyme, plate reader; inhibition, % at 9.99 µM; 0.096% of 360,000 active; in the data active means inhibition above about 40%
Y pestis TopoI: blocks Yersinia pestis topoisomerase I activity. Y. pestis Topo-I cleavage product accumulation, plate reader. AID 504884. 0.064% of 360,000 active. activity, % at 10 µM; in the data active means activity above about 50%, passing the limit was not always enough
BioA inh-2: inhibitors of Mycobacterium tuberculosis BioA enzyme; shares compounds with BioA inh-1; purified BioA enzyme, plate reader, dose response; max activity, %; 310 tested, under 10 active; AID 651679;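 further: top concentration of the dilution series was 10 µM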
Target sequence (P9WQ81 whole entry, looked up): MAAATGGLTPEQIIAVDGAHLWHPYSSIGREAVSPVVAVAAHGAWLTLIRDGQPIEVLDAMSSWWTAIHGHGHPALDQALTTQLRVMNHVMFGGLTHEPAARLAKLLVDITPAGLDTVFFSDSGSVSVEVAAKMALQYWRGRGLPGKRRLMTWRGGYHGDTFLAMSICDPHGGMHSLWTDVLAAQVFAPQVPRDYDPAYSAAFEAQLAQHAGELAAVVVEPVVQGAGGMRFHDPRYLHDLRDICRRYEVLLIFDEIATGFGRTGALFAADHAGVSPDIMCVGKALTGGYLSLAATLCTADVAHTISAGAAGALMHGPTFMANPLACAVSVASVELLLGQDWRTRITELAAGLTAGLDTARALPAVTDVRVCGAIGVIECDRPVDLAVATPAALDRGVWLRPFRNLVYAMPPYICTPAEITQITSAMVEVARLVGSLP
HepG2 tox 2: HepG2 viability loss. 310 tested, under 10 active. max activity, %. AID 651898. shares compounds with BioA inh-1. HepG2 cytotoxicity, plate reader
NIH3T3 tox 5: NIH3T3 viability loss; shares compounds with BioA inh-1; activity change, negative = cytotoxicity, % at 26 µM; AID 651900; 310 tested, under 10 active; NIH3T3 cytotoxicity, plate reader
* = called active by the depositor; i = inactive; nt = no result shown; ! = not active in a repeat. Unless noted, how the calls were made is not given here.

SMILES	TcdB inh	FadD28 binding	BioA inh-1	Y pestis TopoI	others
O=C(Nc1ncc2c(n1)CC(c1ccco1)CC2=O)c1ccco1 (configuration not stated)	-12.3	-2.2	53.7*	-1.4	BioA inh-2=22.3;HepG2 tox 2=25.2;NIH3T3 tox 5=2.7
CCOC(=O)c1cc(-c2ccccc2)sc1NC(=O)CC	nt	-1.5	nt	-8.3
Cc1nn(CC(=O)NCC(C)c2ccccc2)c(=O)c2cc3occc3n12 (configuration not stated)	0.6	-2.9	0.1	-0.7
COc1ccc2c3c([nH]c2c1)[C@H](CO)N(Cc1ccccc1)CC31CN(C(=O)c2cccnc2)C1	0.9	nt	nt	nt
Cc1ccc(OC(=O)CCC(=O)Oc2ccc(C)cc2C)c(C)c1	-0.2	-2.8	-1.3	60.1*
CC1=NN(c2nc(-c3ccccc3)cs2)C(=O)C1	nt	16.3*	-1.7	-15.3
Cc1ccc([N+](=O)[O-])cc1-c1[nH]c(-c2ccc(O)c(O)c2)nc1-c1ccccc1	nt	12.9*	-0.7	1.0
COCCNC(=O)C[C@@H]1C[C@H]2c3cc(NC(=O)Nc4ccc(C(F)(F)F)cc4)ccc3O[C@H]2[C@@H](CO)O1	0.3	nt	0.9	nt
Cc1csc(SC(C)C(=O)NCC(=O)Nc2ccc(F)c(F)c2F)n1 (configuration not stated)	1.2	-2.2	nt	0.1
CSc1ccccc1NC(=O)COC(=O)c1ccccc1Cc1ccccc1	nt	-0.3	nt	61.9*
CC(Oc1cc2oc(=O)c3c(c2cc1Cl)CCC3)C(=O)NCc1cccnc1 (configuration not stated)	-1.5	-0.3	46.8*	15.2	BioA inh-2=-8.0;HepG2 tox 2=-19.8;NIH3T3 tox 5=-5.3
CC(=O)N(C)C[C@H]1Oc2ncc(-c3cncnc3)cc2C(=O)N([C@@H](C)CO)C[C@H]1C	0.8	nt	-1.0	nt
COC(=O)C[C@H]1C[C@H]2c3cc(NC(=O)Nc4ccccc4F)ccc3O[C@H]2[C@@H](CO)O1	0.0	nt	-0.6	nt
CC(CNC(=O)CCCn1ncn2c(cc3occc32)c1=O)c1ccccc1 (configuration not stated)	0.9	-3.5	67.0*	10.3	BioA inh-2=-9.5;HepG2 tox 2=-12.9;NIH3T3 tox 5=-5.2
Cc1c(C(=O)c2ccccc2)c2ccccn2c1CCc1ccccn1	12.7*	-4.1	nt	16.6
CCCN1CCN(C(=O)C2CCN(c3nnc(C)c4c(C)n(-c5ccc(C)cc5)nc34)CC2)CC1	-2.2	-1.2	41.3*	28.0	BioA inh-2=-5.0;HepG2 tox 2=17.3;NIH3T3 tox 5=-8.6
CCC(=O)N[C@@H]1C=C[C@@H](CC(=O)NCc2ccc(OC)cc2)O[C@@H]1CO	2.0	nt	-0.8	nt
C[C@H](CO)N1C[C@H](C)[C@H](CN(C)C(=O)c2ccc(F)cc2)Oc2ncc(-c3ccc(F)cc3)cc2C1=O	1.1	nt	0.4	nt
Cc1ccc(S(=O)(=O)N2CCCC2C(=O)O)cc1 (configuration not stated)	0.3	0.7	0.1	5.1
COc1ccc(NS(=O)(=O)c2cc([N+](=O)[O-])ccc2NN=Cc2ccccc2OCC(=O)O)cc1	1.0	1.4	-0.7	-15.6
O=C(O)CCN1C(=O)/C(=C\c2ccc(-c3nc4ccccc4s3)o2)SC1=S	nt	20.3*	-2.1	25.7
CN(C)CC#Cc1ccc([C@@H]2[C@@H](CO)N3CCCCN(CC4CC4)C[C@@H]23)cc1	-0.2	nt	-3.5	nt
CCc1ccc([C@@H]2CC=C(C(=O)O)CN2S(=O)(=O)c2ccc(C)cc2)cc1	1.4	-1.2	-0.2	12.8
C[C@H]1CN([C@@H](C)CO)C(=O)c2cc(NC(=O)C3CC3)ccc2O[C@@H]1CN(C)C(=O)Nc1ccc2c(c1)OCO2	0.2	nt	0.4	nt
COc1cccc(/C=N/Nc2nc(C)cc(=O)[nH]2)c1OC	-3.3	13.3*	0.7	-1.0
SMILES	TcdB inh	FadD28 binding	BioA inh-1	Y pestis TopoI	others
O=C(C[C@H]1C=C[C@H](NC(=O)C2CCC2)[C@@H](CO)O1)NC1CCCCC1	-2.4	nt	-1.1	nt
CCOC(=O)c1ccc2ncc(-c3ccccc3)nc2c1	25.4*	-1.4	nt	-2.6
O=C(Cc1ccccc1)N1CC[C@@H]2[C@H]1c1cc(Br)ccc1N[C@@H]2CO	-0.8	nt	86.2*	nt	BioA inh-2=6.6;HepG2 tox 2=i;NIH3T3 tox 5=-7.8
C[C@@H]1CN([C@@H](C)CO)C(=O)c2cc(NC(=O)c3ccncc3)ccc2O[C@@H](C)CCCCO[C@H]1CN(C)Cc1ccc2c(c1)OCO2	0.2	nt	-0.1	nt
CC1(C)C(/C=C/C=C/C=C/C=C2\N(CCCCS(=O)(=O)O)c3ccc4ccccc4c3C2(C)C)=[N+](CCCCS(=O)(=O)[O-])c2ccc3ccccc3c21	nt	11.7*	0.4	43.3
Cc1noc(C)c1S(=O)(=O)N(C)C[C@@H]1Oc2ccc(NS(=O)(=O)c3cn(C)cn3)cc2CC(=O)N([C@@H](C)CO)C[C@@H]1C	-2.5	nt	-3.2	nt
CCOC(=O)C1CCCN(C(=O)c2cc(Nc3ccc(OC)cc3)nc3ccccc23)C1 (configuration not stated)	nt	21.6*	1.3	-14.0
O=C(Nc1ccc2c(c1)[C@H]1C[C@@H](CC(=O)N3CCc4ccccc4C3)O[C@@H](CO)[C@H]1O2)c1cccnc1	0.6	nt	42.5*	nt	BioA inh-2=-6.0;HepG2 tox 2=i;NIH3T3 tox 5=-4.8
O=C(NNC(=O)c1ccc2ccccc2c1O)Nc1ccc(F)cc1	-0.2	2.0	-0.8	-0.2
COc1cc2c3cc1Oc1cc(ccc1O)C[C@@H]1c4c(cc(OC)c(O)c4Oc4cccc(c4)C[C@@H]3N(C)CC2)CC[N+]1(C)C	-6.7	0.5	51.2*	0.5	BioA inh-2=-7.4;HepG2 tox 2=15.5;NIH3T3 tox 5=2.0
C[C@H]1CN([C@@H](C)CO)C(=O)c2cc(C#Cc3ccccc3F)cnc2O[C@H]1CN(C)C(=O)Cc1cccnc1	0.2	nt	0.3	nt
CC(C)n1c(N2CCN(C(=O)c3cccs3)CC2)nc2ccccc21	nt	2.2	41.5*	12.3	BioA inh-2=5.4;HepG2 tox 2=24.4;NIH3T3 tox 5=2.8
COc1cccc(C(=O)Nc2ccc3c(c2)C(=O)N(C)[C@@H]2CC[C@H](CC(=O)NCCCN4CCOCC4)O[C@@H]2CO3)c1	12.4*	nt	-1.2	nt
O=C(Nc1sc2c(c1C(=O)O)CCCC2)c1ccc(Cl)cc1	11.7*	3.5	0.2	-4.2
O=C(C[C@@H]1C[C@H]2c3cc(NC(=O)c4cccnc4)ccc3O[C@H]2[C@H](CO)O1)NCc1ccncc1	0.0	nt	18.7	nt
O=C(Nc1ccc(OC(F)F)c(Cl)c1)Nc1ccc2c(c1)OCO2	nt	-3.2	nt	1.6
CC1=C(C(=O)NC2CC(C)(C)Cc3c2cnn3-c2cccc(F)c2)OCCO1 (configuration not stated)	0.9	-0.7	58.4*	16.0
O=C(C[C@@H]1C[C@H]2c3cc(NC(=O)c4cccnc4)ccc3O[C@H]2[C@H](CO)O1)NCC(F)(F)F	-0.6	nt	17.5	nt
CC1C(=O)C(C)C(c2ccc([N+](=O)[O-])cc2)NC1c1ccc([N+](=O)[O-])cc1 (configuration not stated)	18.1*	-0.7	nt	-0.9
COc1ccc(NC(=O)N(C)C[C@H]2Oc3ncc(C#C[C@@H](C)O)cc3C(=O)N([C@@H](C)CO)C[C@@H]2C)cc1	-1.0	nt	-0.6	nt
O=C(Nc1ccc2nccnc2c1)c1cnccn1	nt	-3.0	47.9*	3.5	BioA inh-2=-9.0;HepG2 tox 2=11.7;NIH3T3 tox 5=-1.6
O=C(C1CC1)N1CC[C@@H]2[C@H]1c1cc(Br)ccc1N[C@@H]2CO	nt	nt	88.0*	nt	BioA inh-2=-3.4;HepG2 tox 2=i;NIH3T3 tox 5=-7.2
CC(=O)OCC(=O)[C@@]1(OC(C)=O)[C@@H](C)C[C@H]2[C@@H]3C[C@H](F)C4=CC(=O)C=C[C@]4(C)[C@@]3(F)[C@@H](O)C[C@@]21C	1.0	0.2	51.0*	10.3	BioA inh-2=-5.0;HepG2 tox 2=15.7;NIH3T3 tox 5=6.3
Cc1ccc(S(=O)(=O)N(C)C[C@@H]2Oc3ccc(NC(=O)Nc4c(C)noc4C)cc3C(=O)N([C@@H](C)CO)C[C@H]2C)cc1	2.0	nt	-0.3	nt
C[C@H](CO)N1C[C@H](C)[C@@H](CN(C)Cc2ccncc2)Oc2ccc(NC(=O)CCCN(C)C)cc2CC1=O	1.4	nt	0.4	nt
CCc1nn(CCCC(=O)N(C)Cc2ccccc2)c(=O)c2cc3occc3n12	2.0	0.1	49.8*	18.3	BioA inh-2=-10.1;HepG2 tox 2=-20.0;NIH3T3 tox 5=-13.4
CN(C)/C=C(\C#N)C(=O)Nc1ccc(O)cc1F	18.9*	0.0	nt	1.2
COc1ccc(CN(Cc2ccc(C(=O)O)cc2)C(=S)Nc2ccccc2C)cc1OC	0.8	-0.9	-0.5	9.4
